Data taken from publication PMC4081100, “A DNA-binding-site landscape and regulatory network analysis for NAC transcription factors in Arabidopsis thaliana”.

Key:
Test in all cases: universal protein binding microarray (PBM); transcription factors of Arabidopsis thaliana; high values mean tight binding
GST-ANAC092(1-176) = molecular target: T1, GST-ANAC092(1-176) (Arabidopsis thaliana, UniProt Q9FKA0 1-176); conditions: protein: recombinant; tags: GST; chain copies: 2; dsDNA, one strand shown
T1 sequence: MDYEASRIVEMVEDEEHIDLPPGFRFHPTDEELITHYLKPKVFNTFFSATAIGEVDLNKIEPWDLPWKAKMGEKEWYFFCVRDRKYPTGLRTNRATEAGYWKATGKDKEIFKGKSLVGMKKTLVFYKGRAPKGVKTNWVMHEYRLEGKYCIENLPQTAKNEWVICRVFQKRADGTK
How it was run: (§1)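 Each value is a normalised enrichment score (E-score) describing binding. The GST-tagged proteins, NAC-domain, full-length or DNA-binding-domain, were induced in cells (zinc-finger proteins with zinc acetate added) and purified on glutathione–Sepharose 4B. They were applied at 200 to 500 nM final, in duplicate, to double-stranded custom all-10-mer Agilent 4 × 180K arrays, and gapped and ungapped 8-mers were scored.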

GST-NTL6(1-168) = GST-NTL6(1-168) (Arabidopsis thaliana, UniProt Q9SCK6 1-168); conditions: protein: recombinant; tags: GST; chain copies: 2; dsDNA, one strand shown
Chain of GST-NTL6(1-168) (Q9SCK6 1-168): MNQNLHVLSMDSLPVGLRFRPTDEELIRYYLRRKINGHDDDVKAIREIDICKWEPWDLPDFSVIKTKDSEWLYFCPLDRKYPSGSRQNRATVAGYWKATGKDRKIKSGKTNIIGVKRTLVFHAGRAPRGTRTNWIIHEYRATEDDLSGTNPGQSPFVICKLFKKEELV
How it was run: as §1

GST-ANAC019 NAC domain = molecular target: T2, GST-ANAC019 NAC domain (Arabidopsis thaliana, UniProt Q9C932 14-162); conditions: protein: recombinant; tags: GST; chain copies: 2; dsDNA, one strand shown
T2 sequence: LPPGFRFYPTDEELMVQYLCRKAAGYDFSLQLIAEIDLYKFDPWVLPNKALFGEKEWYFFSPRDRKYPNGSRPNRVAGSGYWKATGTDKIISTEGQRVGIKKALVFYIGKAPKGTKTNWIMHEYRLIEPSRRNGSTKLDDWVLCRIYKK
How it was run: as §1

GST-ANAC055(1-171) = molecular target: T3, GST-ANAC055(1-171) (Arabidopsis thaliana, UniProt Q9LDY8 1-171); conditions: protein: recombinant; tags: GST; chain copies: 2; dsDNA, one strand shown
T3 sequence: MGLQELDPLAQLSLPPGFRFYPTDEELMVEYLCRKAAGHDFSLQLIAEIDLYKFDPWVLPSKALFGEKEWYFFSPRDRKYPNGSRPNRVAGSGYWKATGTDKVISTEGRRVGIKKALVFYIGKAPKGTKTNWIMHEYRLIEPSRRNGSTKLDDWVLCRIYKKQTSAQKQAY
How it was run: as §1

GST-ATAF1 NAC domain = molecular target: T4, GST-ATAF1 NAC domain (Arabidopsis thaliana, UniProt Q39013 7-158); conditions: protein: recombinant; tags: GST; chain copies: 2; dsDNA, one strand shown
T4 sequence: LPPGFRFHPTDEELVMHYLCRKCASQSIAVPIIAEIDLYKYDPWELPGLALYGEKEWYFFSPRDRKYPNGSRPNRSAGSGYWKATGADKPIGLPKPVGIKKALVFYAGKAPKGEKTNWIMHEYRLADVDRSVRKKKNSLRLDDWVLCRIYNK
How it was run: as §1

[1] = molecular target: T5, GST-ANAC092(1-285) full length (Arabidopsis thaliana, UniProt Q9FKA0 1-285); conditions: protein: recombinant; tags: GST; chain copies: 2; dsDNA, one strand shown
T5 sequence: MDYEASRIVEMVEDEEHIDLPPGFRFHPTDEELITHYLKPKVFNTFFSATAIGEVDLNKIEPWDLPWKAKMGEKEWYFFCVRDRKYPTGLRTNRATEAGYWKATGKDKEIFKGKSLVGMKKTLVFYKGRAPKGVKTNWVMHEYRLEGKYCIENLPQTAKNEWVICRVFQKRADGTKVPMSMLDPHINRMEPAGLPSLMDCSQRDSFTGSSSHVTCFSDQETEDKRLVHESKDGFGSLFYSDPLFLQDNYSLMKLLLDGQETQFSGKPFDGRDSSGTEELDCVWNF
How it was run: as §1

GST-NAP(1-166) = molecular target: T6, GST-NAP(1-166) (Arabidopsis thaliana, UniProt O49255 1-166); conditions: protein: recombinant; tags: GST; chain copies: 2; dsDNA, one strand shown
T6 sequence: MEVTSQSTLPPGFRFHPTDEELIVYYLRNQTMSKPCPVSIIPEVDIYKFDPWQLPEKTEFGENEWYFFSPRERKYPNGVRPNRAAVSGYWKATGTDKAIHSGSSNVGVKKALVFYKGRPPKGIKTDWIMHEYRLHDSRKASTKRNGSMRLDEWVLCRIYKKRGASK
How it was run: as §1

GST-NST2(1-184) = molecular target: T7, GST-NST2(1-184) (Arabidopsis thaliana, UniProt Q9M274 1-184); conditions: protein: recombinant; tags: GST; chain copies: 2; dsDNA, one strand shown
T7 sequence: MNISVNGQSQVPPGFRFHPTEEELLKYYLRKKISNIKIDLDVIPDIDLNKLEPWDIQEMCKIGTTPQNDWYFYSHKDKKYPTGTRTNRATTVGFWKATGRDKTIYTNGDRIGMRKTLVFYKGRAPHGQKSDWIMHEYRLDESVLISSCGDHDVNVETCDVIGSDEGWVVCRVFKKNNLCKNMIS
How it was run: as §1

GST-NTL8 NAC domain = molecular target: T8, GST-NTL8 NAC domain (Arabidopsis thaliana, UniProt Q9XIN7 14-156); conditions: protein: recombinant; tags: GST; chain copies: 2; dsDNA, one strand shown
T8 sequence: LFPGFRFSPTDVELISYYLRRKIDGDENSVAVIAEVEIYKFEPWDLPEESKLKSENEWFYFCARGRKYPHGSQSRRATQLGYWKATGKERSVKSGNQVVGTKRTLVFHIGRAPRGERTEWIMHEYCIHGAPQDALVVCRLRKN
How it was run: as §1

GST-SND1(1-203) = molecular target: T9, GST-SND1(1-203) (Arabidopsis thaliana, UniProt Q9LPI7 1-203); conditions: protein: recombinant; tags: GST; chain copies: 2; dsDNA, one strand shown
T9 sequence: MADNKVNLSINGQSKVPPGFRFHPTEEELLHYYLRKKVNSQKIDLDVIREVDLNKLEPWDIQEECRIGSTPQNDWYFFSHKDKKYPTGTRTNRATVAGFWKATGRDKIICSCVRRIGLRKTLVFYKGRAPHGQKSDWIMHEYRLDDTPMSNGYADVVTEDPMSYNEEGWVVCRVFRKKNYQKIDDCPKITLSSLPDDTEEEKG
How it was run: as §1

GST-VND3 NAC domain = molecular target: T10, GST-VND3 NAC domain (Arabidopsis thaliana, UniProt Q9FH59 12-162); conditions: protein: recombinant; tags: GST; chain copies: 2; dsDNA, one strand shown
T10 sequence: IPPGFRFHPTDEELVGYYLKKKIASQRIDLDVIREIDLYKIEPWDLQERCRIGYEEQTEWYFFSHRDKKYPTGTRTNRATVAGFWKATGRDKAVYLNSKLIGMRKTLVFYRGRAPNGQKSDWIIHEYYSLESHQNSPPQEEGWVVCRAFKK
How it was run: as §1

GST-VND7 NAC domain = molecular target: T11, GST-VND7 NAC domain (Arabidopsis thaliana, UniProt Q9C8W9 9-158); conditions: protein: recombinant; tags: GST; chain copies: 2; dsDNA, one strand shown
T11 sequence: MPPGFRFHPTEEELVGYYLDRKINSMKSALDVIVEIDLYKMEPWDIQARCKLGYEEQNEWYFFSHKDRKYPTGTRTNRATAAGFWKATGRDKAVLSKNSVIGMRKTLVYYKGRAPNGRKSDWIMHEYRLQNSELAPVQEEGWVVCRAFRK
How it was run: as §1

GST-WRKY1(266-371) = GST-WRKY1(266-371) (Arabidopsis thaliana, UniProt Q9SI37 266-371); conditions: protein: recombinant; tags: GST; dsDNA, one strand shown
Chain of GST-WRKY1(266-371) (Q9SI37 266-371): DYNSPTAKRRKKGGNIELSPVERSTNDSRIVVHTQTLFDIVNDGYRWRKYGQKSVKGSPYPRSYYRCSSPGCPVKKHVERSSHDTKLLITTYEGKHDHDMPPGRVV
How it was run: as §1

With TTACGTAA the binding signal (GST-ANAC092(1-176)) was 0.476 E-score, the binding signal (GST-NTL6(1-168)) was 0.171 E-score and the binding signal (GST-ANAC019 NAC domain) was 0.479 E-score. For the same sequence, the binding signal (GST-ANAC055(1-171)) was 0.478 E-score, the binding signal (GST-ATAF1 NAC domain) was 0.465 E-score and the binding signal [1] was 0.469 E-score. For the same sequence, the binding signal (GST-NAP(1-166)) was 0.484 E-score, the binding signal (GST-NST2(1-184)) was 0.433 E-score and the binding signal (GST-NTL8 NAC domain) was 0.411 E-score. The binding signal (GST-SND1(1-203)) was 0.484 E-score, the binding signal (GST-VND3 NAC domain) was 0.483 E-score and the binding signal (GST-VND7 NAC domain) was 0.481 E-score. The binding signal (GST-WRKY1(266-371)) was 0.0521 E-score.

Sequence ACGTAAAG has a binding signal (GST-ANAC092(1-176)) of 0.402 E-score, a binding signal (GST-NTL6(1-168)) of 0.0957 E-score and a binding signal (GST-ANAC019 NAC domain) of 0.367 E-score. The binding signal (GST-ANAC055(1-171)) was 0.317 E-score, the binding signal (GST-ATAF1 NAC domain) was 0.301 E-score and the binding signal [1] was 0.421 E-score. For the same sequence, the binding signal (GST-NAP(1-166)) was 0.255 E-score, the binding signal (GST-NST2(1-184)) was 0.319 E-score and the binding signal (GST-NTL8 NAC domain) was 0.0757 E-score. For the same sequence, the binding signal (GST-SND1(1-203)) was 0.41 E-score, the binding signal (GST-VND3 NAC domain) was 0.359 E-score and the binding signal (GST-VND7 NAC domain) was 0.283 E-score. It also gave a binding signal (GST-WRKY1(266-371)) of 0.103 E-score.

Sequence ATGCGTAC has a binding signal (GST-ANAC092(1-176)) of 0.362 E-score, a binding signal (GST-NTL6(1-168)) of 0.0817 E-score and a binding signal (GST-ANAC019 NAC domain) of 0.191 E-score. It also gave a binding signal (GST-ANAC055(1-171)) of 0.17 E-score, a binding signal (GST-ATAF1 NAC domain) of 0.229 E-score and a binding signal [1] of 0.414 E-score. For the same sequence, the binding signal (GST-NAP(1-166)) was 0.237 E-score, the binding signal (GST-NST2(1-184)) was 0.192 E-score and the binding signal (GST-SND1(1-203)) was 0.292 E-score. It also gave a binding signal (GST-VND3 NAC domain) of 0.235 E-score, a binding signal (GST-VND7 NAC domain) of 0.21 E-score and a binding signal (GST-WRKY1(266-371)) of 0.0545 E-score.

TGAAGAAA gave a binding signal (GST-ANAC092(1-176)) of 0.188 E-score, a binding signal (GST-NTL6(1-168)) of 0.339 E-score and a binding signal (GST-ANAC019 NAC domain) of 0.151 E-score. It also gave a binding signal (GST-ANAC055(1-171)) of 0.114 E-score, a binding signal (GST-ATAF1 NAC domain) of 0.129 E-score and a binding signal [1] of 0.0672 E-score. For the same sequence, the binding signal (GST-NAP(1-166)) was 0.0893 E-score, the binding signal (GST-NST2(1-184)) was 0.241 E-score and the binding signal (GST-NTL8 NAC domain) was 0.45 E-score. It also gave a binding signal (GST-SND1(1-203)) of 0.152 E-score, a binding signal (GST-VND3 NAC domain) of 0.121 E-score and a binding signal (GST-VND7 NAC domain) of 0.215 E-score. For the same sequence, the binding signal (GST-WRKY1(266-371)) was 0.211 E-score.

AACGTAGA showed a binding signal (GST-ANAC092(1-176)) of 0.21 E-score, a binding signal (GST-NTL6(1-168)) of 0.145 E-score and a binding signal (GST-ANAC019 NAC domain) of 0.0983 E-score. For the same sequence, the binding signal (GST-ANAC055(1-171)) was 0.226 E-score, the binding signal (GST-ATAF1 NAC domain) was 0.163 E-score and the binding signal [1] was 0.329 E-score. It also gave a binding signal (GST-NAP(1-166)) of 0.0935 E-score, a binding signal (GST-NST2(1-184)) of 0.34 E-score and a binding signal (GST-SND1(1-203)) of 0.408 E-score. For the same sequence, the binding signal (GST-VND3 NAC domain) was 0.206 E-score, the binding signal (GST-VND7 NAC domain) was 0.184 E-score and the binding signal (GST-WRKY1(266-371)) was 0.317 E-score.

In the case of CACGCAAG, the binding signal (GST-ANAC092(1-176)) is reported as 0.481 E-score, the binding signal (GST-NTL6(1-168)) is reported as 0.0685 E-score and the binding signal (GST-ANAC019 NAC domain) is reported as 0.413 E-score. It also gave a binding signal (GST-ANAC055(1-171)) of 0.354 E-score, a binding signal (GST-ATAF1 NAC domain) of 0.268 E-score and a binding signal [1] of 0.484 E-score. The binding signal (GST-NAP(1-166)) was 0.348 E-score, the binding signal (GST-NST2(1-184)) was 0.358 E-score and the binding signal (GST-NTL8 NAC domain) was 0.155 E-score. For the same sequence, the binding signal (GST-SND1(1-203)) was 0.404 E-score, the binding signal (GST-VND3 NAC domain) was 0.415 E-score and the binding signal (GST-VND7 NAC domain) was 0.367 E-score. The binding signal (GST-WRKY1(266-371)) was 0.0865 E-score.
